Laboratory results reported in PubChem BioAssay AID1117319 (Southern Research Institute, 2015).
Screen size: about 260,000 compounds; about 1,500 (0.58%) were called active. Roughly 5% stayed inconclusive and do not appear here.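 How the source made its calls: active means inhibition above a set limit at one or more doses, reproduced on every date tested; inconclusive means results disagree between test dates, or hit never tested in dose response; inactive means the rest.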 These entries were drawn from the full list. Potency and affinity values are given separately.

Target: Virion infectivity factor (Human immunodeficiency virus type 1 group M subtype B (isolate BH10)) + Virion infectivity factor (Human immunodeficiency virus type 1 group M subtype B (isolate BRU/LAI)) + Virion infectivity factor (Human immunodeficiency virus type 1 group M subtype B (isolate PCV12)) + Virion infectivity factor (Human immunodeficiency virus type 1 group M subtype B (isolate HXB2)) + DNA dC->dU-editing enzyme APOBEC-3G (Homo sapiens) (UniProt P69720+P69721+P69722+P69723+Q9HC16)
Assay: HIV-1 Vif–A3G interaction blockers – biochemical, TR-FRET, GST-Vif 1-94, biotin-A3G peptide, dose response retest, primary screen (AID 1117319);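 further: Vif residues 1-94 fused to GST binding biotinylated APOBEC3G peptide 110-148; 0% = full assay without inhibitor and 100% = GST in place of GST-Vif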
Details: TR-FRET GST-Vif / biotin-A3G peptide binding; hits give high values

inhibition, inactive:
CCN(CC)S(=O)(=O)c1ccc(N2CC(C(=O)NCCC3=CCCCC3)CC2=O)cc1 (stereo unspecified) -3.38%
Cc1ccc(S(=O)(=O)N2CCN(Cc3ccccn3)CC2)cc1 0.21%
CC(=O)Nc1ccc(S(=O)(=O)N2CCN(c3ccccn3)CC2)cc1 25%
O=C(O)/C(=C\c1cn(-c2ccccc2)nc1-c1cccnc1)NC(=O)c1ccccc1 -1.44%
Cc1ccc(OCc2n[nH]c(=S)n2-c2ccccc2)cc1C -3.72%
Cc1cccc(OCc2n[nH]c(=S)n2-c2ccccc2)c1 1.89%
O=C(CN1CCN(C(=O)c2ccccc2)CC1)Nc1cc(S(=O)(=O)N2CCCC2)ccc1Cl -24.1%
COC(=O)C1=C(C)NC(C)=C(C(=O)OC)C1C(=O)OCc1nc2cc(C(=O)OC)ccc2c(=O)[nH]1 -5.82%
Cc1ccc(-c2nc(N)n(S(=O)(=O)c3ccc(C)cc3)n2)cc1 0.67%
O=C(C1CC=CCC1)N1CCN(S(=O)(=O)c2ccc(F)cc2)CC1 (stereo unspecified) -4.47%
CC(C)C1Nc2ccc(S(N)(=O)=O)cc2C2C=CCC21 (stereo unspecified) 30.5%
CC(OC(=O)c1n[nH]c2ccccc12)C(=O)NC1CCCCC1C (stereo unspecified) 1.37%
CCOC(=O)N1CCN(c2ccc([N+](=O)[O-])cc2)CC1 0.75%
CCOC(=O)N1CCN(c2ccc(Cl)cc2)CC1 -2.77%
CCc1ccccc1NC(=S)N(CCCN(C)C)Cc1cc2cc3c(cc2[nH]c1=O)OCO3 -0.74%
Clc1ccc(Oc2nc(N3CCOCC3)nc(N3CCOCC3)n2)c(C2CCCCC2)c1 -3.78%
CCN(CC(=O)Nc1ccc(NC(C)=O)cc1)C(=O)c1ccc(N2CCC(C)CC2)c([N+](=O)[O-])c1 3.59%
O=C(O)C1CCC(NSc2ccccc2[N+](=O)[O-])CC1 (stereo unspecified) -7.35%
O=C(O)c1ccc(N2C(=O)CSC2c2cccc([N+](=O)[O-])c2)cc1 (stereo unspecified) -1.67%
O=C(O)c1cccc2c1-c1c(cccc1[N+](=O)[O-])C2 -2.94%
O=C(NC1CC1)c1ccc2c(c1)C1C3CCC(C3)C1C(c1ccccc1)N2 (stereo unspecified) 3.47%
CCN(C(=O)c1ccc(Cl)c([N+](=O)[O-])c1)c1ccccc1 3.48%
CC(C)Cc1cc(C(=O)Nc2cc(C(F)(F)F)ccc2Cl)no1 14.1%
C=Cc1ccc(CSc2cc(C)nc3nc(C)nn23)cc1 -4.49%
Cc1ccc(CNc2ccc3c(c2)ncn3C(C)C)cc1 15.2%
CC(C)(C)c1ccc(C(=O)C2CCCN(C(=O)CN3CCCC3=O)C2)cc1 (stereo unspecified) -3.41%
Cc1ccc(NC(=O)CCCN2C(=O)C(c3ccccc3)Oc3cccnc32)c(C)c1 (stereo unspecified) -3%
CCCCOc1ccc(C(=O)N/C(=C\c2ccc(OC)cc2)C(=O)OCc2ccco2)cc1 -1.87%
COc1ccc(C(=O)N/C(=C\c2ccco2)C(=O)OCc2ccco2)cc1 19.9%
COc1ccc2c(c1)NC(C)(C)C=C2C 32.2%
COc1cc(NCCCCCCCN)c2ncccc2c1 3.69%
COc1cc(NC(C)CCCNC(C)C)c2ncccc2c1OC (stereo unspecified) 3.4%
COC(=O)c1cc(NC(=O)COC(=O)CCc2c[nH]c3ccccc23)cc(C(=O)OC)c1 2.64%
O=C1N=C(N2CCOCC2)S/C1=C/c1ccc(-c2ccccc2Cl)o1 7.88%
CC(=O)N1CC(=O)N(Cc2ccccc2)/C(=C/c2ccccc2)C1=O 7.17%
O=C1CC(/C=C/c2ccncc2)=Nc2ccccc2N1 3.89%
O=C1CC(/C=C/c2ccccc2)=Nc2ccccc2N1 4.19%
CC1=C([N+](=O)[O-])C(c2ccc(Cl)cc2)NC(=O)N1C (stereo unspecified) 6.98%
FC(F)(F)c1ccc(N2CCN(Cc3ccc4c(c3)OCO4)CC2)nc1 -10.1%
CCOC(=O)C1=C(N)OC2=C(C(=O)CC(C)(C)C2)C1c1ccoc1 (stereo unspecified) -2.95%
CC(C)NC(=O)COc1ccc(Cl)cc1Cl -3.29%
C/C(=C\C(=O)c1ccc(Br)cc1)Nc1cccc(Cl)c1 -2.57%
Cc1ccc(C(=O)/C=C/Nc2cccc(O)c2)cc1 1.59%
O=C(Cc1ccccc1)NNC1CC(=O)N(c2ccc(Cl)cc2)C1=O (stereo unspecified) 8.41%
Cc1ccnc(SCc2cc(=O)c(OC(=O)c3ccccc3)co2)n1 6.36%
CCN(CC)c1ccc(NC(=O)Nc2ccccc2)cc1 5.11%
CCN(CC)c1ccc(C(=S)NCc2ccccc2)cc1 7.25%
COc1ccccc1NC(=O)C(C)N1C(=O)C2CCCCC2C1=O (stereo unspecified) 9.66%
COc1ccc(CCNC(=S)Nc2cc(C)ccc2C)cc1 2.7%
Cn1cccc1/C=C1\SC(=Nc2ccc(O)cc2)NC1=O -0.29%
COc1ccc(N=C2NC(=O)/C(=C/C=C/c3ccccc3)S2)cc1 -3.43%
O=C1NC(=Nc2ccc3ccccc3c2)S/C1=C/c1ccco1 -0.8%
COC(=O)/C=C1\SC(=Nc2ccc(OC)cc2)NC1=O -0.91%
COc1ccc2c(c1OC)C(=O)OC2CC(=O)c1ccc2c(c1)OCO2 (stereo unspecified) -2.78%
CCOC(=O)CSc1ccc2nnc(-c3ccncc3)n2n1 3.55%
Cc1ccc(NC(=O)C2CCC2)cc1S(=O)(=O)N1CCCCCC1 0.74%
O=S(=O)(NCC(c1cccnc1)N1CCOCC1)c1ccc(Cl)cc1 (stereo unspecified) 1.91%
CC(C)c1ccccc1NC(=O)Cn1c(/C=C/c2ccccc2)nc2ccccc21 2.28%
Cc1cc(N/N=C/c2ccc(N(C)C)cc2)nc(NCc2ccccc2)n1 7.69%
CC(=O)c1ccc(S(=O)(=O)NCc2cccnc2)cc1 0.59%
COc1cc(C(C)=O)ccc1OCC(=O)N1CCCC1c1ccc2c(c1)OCCCO2 (stereo unspecified) -2.26%
